# An excerpt weighted towards active compounds, which were near 2.8% of everything screened.
# SMARCA2 activ = SMARCA2 function activation, primary screen; MG213 cells, MMTV-luciferase reporter, dexamethasone, overnight; activation, % at 9.1 µM; 370,000 compounds, 1% hits; AID 652017; in the data active = activation above about 7.8%
# MsrA act = activates bovine MsrA enzyme; AID 602163; 360,000 compounds, 0.3% hits; activation, % at 10.6 µM; purified bovine MsrA, absorbance read-out; in the data active = activation above about 7.5%
# MsrA inhibitor = inhibitors of bovine MsrA | purified bovine MsrA, absorbance read-out | inhibition, % at 15.5 µM | 360,000 compounds, 0.75% hits
# proKLK7 act = activators of human kallikrein-7 zymogen; P49862; purified proKLK7, EDANS-DABCYL substrate fluorescence; 100% is mature enzyme control, 0% vehicle; activation, % at 7 µM; 370,000 compounds, 0.9% hits; AID 652039;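 active = activation above the mean of all tested compounds plus 3 SD, computed per campaign excluding outliers beyond control limits, cut at about 13% in these data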
# Target sequence (P49862 whole entry, looked up): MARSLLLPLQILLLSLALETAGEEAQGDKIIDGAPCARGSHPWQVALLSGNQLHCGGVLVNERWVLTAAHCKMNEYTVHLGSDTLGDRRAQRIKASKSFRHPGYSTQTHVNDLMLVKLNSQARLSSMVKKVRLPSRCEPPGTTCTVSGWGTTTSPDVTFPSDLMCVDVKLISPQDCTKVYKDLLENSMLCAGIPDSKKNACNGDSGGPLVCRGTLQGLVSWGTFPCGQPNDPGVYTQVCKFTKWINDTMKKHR
# MsrA inh confirm = confirmation of bovine MsrA inhibitors | shares compounds with MsrA inhibitor | purified bovine MsrA, absorbance read-out | inhibition, % at 15.5 µM | 2,300 compounds, 41% hits | AID 651822;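 note: coupled to thioredoxin reductase with NADPH and selenocystamine and DMSO as substrate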
# Hits are given with their value; – = inactive; · = no result given. Cut-off read from the data, not from the text of the source, unless noted: active = inhibition above about 4.5%; inactive = the rest.
SMILES,SMARCA2 activ,MsrA act,MsrA inhibitor,proKLK7 act,MsrA inh confirm
COc1cccc(C=NN(C)c2c([N+](=O)[O-])cc(C(F)(F)F)cc2[N+](=O)[O-])c1O,–,–,–,–,·
NS(=O)(=O)c1ccc(N/N=C/c2ccc(O)c(O)c2O)c([N+](=O)[O-])c1,–,–,–,–,·
C#CCN1Cc2ccccc2Oc2cc(Br)ccc2S1(=O)=O,–,–,–,–,·
COc1cccc(C=C(C(C)=O)C(=O)c2ccccc2)c1,–,–,–,–,·
Cc1cc[n+](-c2[nH]c(=O)sc2/C=N/N=C(\[O-])c2ccccc2)cc1C,–,–,4.7,–,–
Cc1ccc(NC(=O)CSc2nnc(-c3cccnc3)n2Cc2ccco2)cc1C,–,·,·,–,·
COc1ccc(C(=O)N/C(=C\c2cn(C)c3ccccc23)C(=O)NCCN2CCOCC2)cc1OC,–,–,4.8,–,–
COc1ccc(-c2cc(C(F)F)n3ncc(C(=O)N4CCSCC4)c3n2)cc1,–,–,–,–,·
Cc1ccc(OC2CCN(C(=O)[C@H]3O[C@@H](n4ccc(=O)[nH]c4=O)[C@H](O)[C@@H]3O)CC2)cc1,–,–,–,–,·
COc1cc(/C=C2\NC(=S)NC2=O)ccc1OCc1cccc(C(=O)O)c1,–,–,5.4,–,–
CCS(=O)(=O)Nc1cccc(C2=NN(C(C)=O)C(c3cccs3)C2)c1 (configuration not stated),–,–,–,–,·
Cc1ccsc1/C=N/NC(=O)C(=O)NCC(C)C,–,–,5.6,–,–
CC(C)c1ccc(OCc2cccc(C(=O)N/N=C/c3cccnc3)c2)cc1,–,–,–,–,·
COc1ccc(-c2[nH]ncc2CN2CCCC2c2nonc2C)c(F)c1 (configuration not stated),–,–,8.4,–,–
CC(=O)c1cc(-c2ccc3c(c2)OCO3)c(=O)n2c1CCC2,–,·,·,–,·
Cc1ccc2c(c1)-n1c(nc3cc(F)ccc3c1=O)C(Cc1ccc(O)cc1)NC2=O (configuration not stated),–,·,–,–,·
C=CC[C@@H]1NN2C(=O)[C@@H](CCc3ccccc3)[C@@H]3c4ccccc4C=NN3[C@@H]2c2ccccc21,–,·,·,–,·
CC(=O)CC[C@H]1CC[C@]2(CCCN(S(=O)(=O)c3ccccc3)C2)O1,–,·,·,–,·
COCCN(Cc1nc2ccccc2c(=O)[nH]1)C(=O)COc1ccccc1-c1ccccc1,–,–,–,–,·
COc1cccc(-c2c(C(=O)N/N=C/c3ccco3)nnn2-c2nonc2N)c1,–,–,4.9,–,–
C[C@@H]1CN([C@@H](C)CO)C(=O)c2cc(C#CCN(C)C)cnc2O[C@H]1CN(C)Cc1ccc2c(c1)OCO2,–,–,–,–,·
C=CCN1[C@H](C#N)[C@@H](c2ccc(Br)cc2)[C@H]1CO,–,·,·,–,·
COC(=O)/C(C(C)=O)=C(\C=C\N(C)C)N(C)C,–,–,–,–,·
COc1cccc(C2C=C(c3ccc(Br)s3)Nc3ncnn32)c1OC (configuration not stated),·,–,·,·,·
O=C1NC(=O)/C(=C/c2ccco2)N1,–,–,7.9,–,6.2
SMILES,SMARCA2 activ,MsrA act,MsrA inhibitor,proKLK7 act,MsrA inh confirm
COc1ccc(C=NNC(=S)Nc2ccc(F)cc2)cc1OC,–,–,5.7,–,–
Nc1[nH]c(C(=O)c2ccc(Br)cc2)c(-c2ccccn2)c1C(=O)NCCc1c[nH]c2ccccc12,–,·,–,–,·
c1cnn2c(-c3ccc4c(c3)CCO4)cnc2c1,–,–,–,–,·
O=C(Nc1cc([N+](=O)[O-])ccc1N1CCOCC1)c1cccs1,–,–,–,–,·
COc1cc(/C=C2/NC(=O)N(Cc3ccccc3F)C2=O)cc(OC)c1O,–,–,5.0,–,–
CCN(CC)c1ccc(/C=N/NC(=S)NC)c(O)c1,–,–,–,–,·
Cc1ccccc1-n1c(SCc2cccc(F)c2)nc2[nH]ncc2c1=O,–,–,7.2,–,8.0
COC(=O)C1=C(C)N(Cc2ccc(C(F)(F)F)cc2)C(=NCC2CC2)NC1c1ccccc1C(F)(F)F (configuration not stated),–,·,–,–,·
Nc1ccc(-c2cnc(-c3ccc(N)cc3)nc2)cc1,–,–,8.6,–,7.6
Cc1cc[n+](-c2[nH]c(=O)sc2/C=N/N=C(\[O-])c2ccncc2)cc1,–,–,12.6,–,–
Cn1cc(/C=C(\NC(=O)c2ccccc2Cl)C(=O)NCCN2CCOCC2)c2ccccc21,–,–,4.8,–,–
COc1ccc2c(c1)c(=O)oc1cc(OCC(=O)NCC3CCC(C(=O)O)CC3)ccc12 (configuration not stated),–,–,–,–,·
Cc1ccc(N2CCN(C(CCc3ccccc3)C(=O)Nc3c(C)cccc3C)CC2)cc1 (configuration not stated),–,·,–,–,·
O=C(N/N=C/c1cnc2ccccc2n1)c1cccc(F)c1,–,–,5.8,–,–
Cc1cc(=O)[nH]c(N/N=C/c2ccc(N(C)C)cc2)n1,–,–,7.6,–,6.2
CC(C)C[C@H]1CN(CCCC[C@H]2CNC(=O)C(=O)N2CC2CCCCC2)C(=O)C(=O)N1CCc1ccc(O)cc1,–,–,–,–,·
COc1cccc(CNc2nc3cc(-c4cccc(Cl)c4)sc3c(=O)n2C)c1,–,–,–,–,·
Cc1[nH]n(-c2ccc(Cl)cc2)c(=O)c1C(=O)c1ccccc1,–,–,7.3,–,–
OCCOCCn1c(-c2ccccc2)nc(=S)c2c1CCCC2,–,–,5.9,–,–
COc1cc2c(cc1OC)C(=S)NC1(CCCC1)C2,–,–,6.1,–,–
COc1cc(/C=N/NC(=O)c2nc3ccccn3c2C)cc(OC)c1O,–,–,6.3,–,5.1
Clc1ccccc1/C=C/C=N/Nc1nc(N2CCOCC2)nc(N2CCOCC2)n1,–,–,5.3,–,–
CCCNC(=O)C1(C)CCCN(C(=O)c2ccccc2OC(F)(F)F)C1 (configuration not stated),–,–,–,–,·
Cc1ccc(/C(CSc2nccn2-c2ncc(C(F)(F)F)cc2Cl)=N\O)cc1,–,–,8.6,–,–
C[C@H]1COc2cc(Br)ccc2S(=O)(=O)N1Cc1cn(Cc2ccc(F)cc2)nn1,–,·,·,–,·
SMILES,SMARCA2 activ,MsrA act,MsrA inhibitor,proKLK7 act,MsrA inh confirm
CCOc1cc(/C=C2/NC(=O)N(Cc3ccccc3F)C2=O)ccc1O,–,–,–,–,·
COc1cc(/C=N/NC(=O)c2ccc(CSc3nncn3C)cc2)cc(OC)c1O,–,–,5.0,–,–
Cc1ccc(C)c(NC(=O)/C(C#N)=C/c2ccc[nH]2)c1,–,–,9.3,–,11.1
Cc1csc(-c2nc3ccccc3n2C(C(=O)NC(C)(C)C)c2ccccc2)c1 (configuration not stated),–,·,–,–,·
C/C(=N/NC(=O)CSc1nnc(-c2ccccc2)n1-c1ccc(Cl)cc1)c1cccc(O)c1,–,·,·,–,·
O=C1OC(c2ccco2)=N/C1=C\c1ccc(-c2cccc(C(F)(F)F)c2)o1,–,–,5.6,–,–
CCCN1CCCc2cc(CN)ccc21,–,–,16,–,–
CCc1nnc(NC(=O)/C=C/c2ccco2)s1,–,–,6.8,–,6.2
COCCNC(=O)Cn1cc(C(=O)c2ccco2)c2ccccc21,–,–,7.2,–,–
Cc1[nH]c2ccccc2c1/C=N/NC(N)=S,–,–,5.8,–,4.7
CCn1cc(/C=C(\NC(=O)c2ccccc2OC)C(=O)NCCN2CCOCC2)c2ccccc21,–,–,4.7,–,–

# High-throughput results as filed in PubChem BioAssay.
